Laboratory results: PubChem BioAssay (NCI)
Compounds without any hit were thinned out: in the full panel of roughly 83,000, 20% have a hit.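 Treatment: one concentration, 48 hours, 96-well format. Scoring: percent growth, with anything below 10 considered active.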 A number with no mark means an inactive call. Active and inactive are the calls of the source.

Experiments:
Assay in all cases: NCI-60 one-dose screen, 48 h (100 = growth as untreated, 0 = no growth, -100 = all killed)
Conditions in all cases: 10 µM unless noted
[1] = test system: NCI-H23 lung
[2] = test system: NCI-H226 lung
[3] = test system: NCI-H322M lung
[4] = test system: HOP-62 NSCLC
[5] = test system: NCI-H460 lung
[6] = test system: NCI-H522 lung
[7] = test system: A549/ATCC NSCLC
[8] = test system: 786-0 renal
[9] = test system: MALME-3M melanoma
[10] = test system: MDA-MB-231 breast
[11] = test system: RXF 393 renal
[12] = test system: SF-268 CNS
[13] = test system: SF-295 CNS
[14] = test system: SF-539 CNS
[15] = test system: UACC-257 melanoma
[16] = test system: M14 melanoma
[17] = test system: HCT-15 colon
[18] = test system: COLO 205 colon
[19] = test system: DU-145 prostate
[20] = test system: K-562 leukemia

## O=C(CCc1nnc2sc(-c3ccc(Cl)cc3Cl)nn12)c1nc2ccccc2[nH]1
[1]
  growth: -35.1% (active)
[2]
  growth: -78.4% (active)
[3]
  growth: -54.7% (active)
[4]
  growth: -56.9% (active)
[5]
  growth: -57.8% (active)
[6]
  growth: -74.7% (active)
[7]
  growth: -46.1% (active)
[8]
  growth: -94.7% (active)
[9]
  growth: -26.5% (active)
[10]
  growth: -54.2% (active)
[11]
  growth: -92.9% (active)
[12]
  growth: 15.2%
[13]
  growth: -37.4% (active)
[14]
  growth: -19% (active)
[15]
  growth: -69.9% (active)
[16]
  growth: -47.5% (active)
[17]
  growth: -31.8% (active)

## COc1ccc2c(c1)nc(N)c1c3cc(C)c(C)cc3cn21
[1]
  growth: 80.4%
[2]
  growth: 86.8%
[3]
  growth: 94%
[4]
  growth: 84.7%
[5]
  growth: 48.4%
[6]
  growth: 19.6%
[7]
  growth: 79.4%
[8]
  growth: 91.2%
[9]
  growth: 76.5%
[10]
  growth: 84.6%
[11]
  growth: 78.1%
[12]
  growth: 75.6%
[13]
  growth: 64.3%
[14]
  growth: 95.7%
[15]
  growth: 83.7%
[16]
  growth: 57.5%
[17]
  growth: 48.7%

## O=C(CCc1nnc2sc(Cc3ccccc3Cl)nn12)c1nc2ccccc2[nH]1
[1]
  growth: 90.4%
[2]
  growth: 89.3%
[3]
  growth: 85.2%
[4]
  growth: 92.1%
[5]
  growth: 99.5%
[6]
  growth: 96.6%
[7]
  growth: 100%
[8]
  growth: 85.8%
[9]
  growth: 112%
[10]
  growth: 76.5%
[11]
  growth: 90.9%
[12]
  growth: 84.9%
[13]
  growth: 103%
[14]
  growth: 107%
[15]
  growth: 102%
[16]
  growth: 99.2%
[17]
  growth: 92.3%

## O=C(NN(C(=O)c1ccccc1)c1cccs1)c1ccccc1
[1]
  growth: 103%
[2]
  growth: 99.8%
[3]
  growth: 94%
[4]
  growth: 97%
[5]
  growth: 116%
[6]
  growth: 91.3%
[8]
  growth: 100%
[18]
  growth: 106%
[19]
  growth: 123%
[20]
  growth: 109%
[9]
  growth: 97.3%
[10]
  growth: 93.4%
[11]
  growth: 115%
[12]
  growth: 112%
[13]
  growth: 116%
[14]
  growth: 110%
[15]
  growth: 139%
[16]
  growth: 101%
[17]
  growth: 101%

## Cn1cc(-c2csc(-c3c[nH]c4ncccc34)n2)c2cc(Br)cnc21
[1]
  growth: 31.6%
[2]
  growth: 49%
[3]
  growth: 59.9%
[4]
  growth: -19.7% (active)
[5]
  growth: 7.22% (active)
[6]
  growth: -2.08% (active)
[7]
  growth: 5.11% (active)
[8]
  growth: 20%
[9]
  growth: 32.8%
[10]
  growth: -1.21% (active)
[11]
  growth: 26.1%
[12]
  growth: 64.8%
[13]
  growth: -1.78% (active)
[14]
  growth: 70.1%
[15]
  growth: 57.1%
[16]
  growth: 35.2%
[17]
  growth: 66.8%

## CN(CC(=O)N(Cc1ccc(C2CCCCC2)cc1)c1ccc(C(=O)O)cc1)S(=O)(=O)c1c(F)c(F)c(F)c(F)c1F
[1]
  growth: -19.9% (active)
[2]
  growth: 97.4%
[3]
  growth: 86.4%
[4]
  growth: 60.6%
[5]
  growth: 96%
[6]
  growth: 44.7%
[7]
  growth: 100%
[18]
  growth: 12.9%
[19]
  growth: -18% (active)
[20]
  growth: 1.31% (active)
[9]
  growth: 62%
[10]
  growth: -28.7% (active)
[11]
  growth: -87.3% (active)
[12]
  growth: 67.5%
[13]
  growth: 108%
[14]
  growth: 99.2%
[15]
  growth: 31.6%
[16]
  growth: 19.9%
[17]
  growth: -46.1% (active)

## C[N+]1(CCc2ccccc2)CCC(CCC2CC[N+](C)(CCc3ccccc3)CC2)CC1 (configuration not stated)
[1]
  growth: 87.4%
[2]
  growth: 92.1%
[3]
  growth: 120%
[4]
  growth: 66.9%
[5]
  growth: 103%
[6]
  growth: 98.8%
[8]
  growth: 110%
[18]
  growth: 104%
[19]
  growth: 117%
[20]
  growth: 129%
[9]
  growth: 118%
[10]
  growth: 101%
[11]
  growth: 105%
[12]
  growth: 102%
[13]
  growth: 97.1%
[14]
  growth: 106%
[15]
  growth: 110%
[16]
  growth: 103%
[17]
  growth: 104%

## COc1ccc(-n2nc3c(c2-c2ccc(OC)c(OC)c2)-c2oncc2CC3)cc1
[1]
  growth: 93.3%
[2]
  growth: 106%
[3]
  growth: 97.7%
[4]
  growth: 94.1%
[5]
  growth: 90.3%
[6]
  growth: 18.1%
[7]
  growth: 82.5%
[8]
  growth: 78%
[9]
  growth: 100%
[10]
  growth: 80%
[11]
  growth: 83.8%
[12]
  growth: 84%
[13]
  growth: 84%
[14]
  growth: 114%
[15]
  growth: 110%
[16]
  growth: 93.6%

## CN=C(NC)N/N=C(C)\C=N\NC(=NC)NC
[1]
  growth: 104%
[2]
  growth: 98.8%
[3]
  growth: 107%
[4]
  growth: 100%
[5]
  growth: 104%
[6]
  growth: 102%
[7]
  growth: 100%
[8]
  growth: 102%
[19]
  growth: 109%
[9]
  growth: 105%
[10]
  growth: 97.8%
[12]
  growth: 99.5%
[13]
  growth: 96.5%
[14]
  growth: 99.1%
[15]
  growth: 100%
[16]
  growth: 101%
[17]
  growth: 101%

## O=C(Nc1ccc(Cl)cc1)Nc1ccc(Oc2nncc3ccccc23)cc1
[1]
  growth: 0.498% (active)
[2]
  growth: -54.5% (active)
[3]
  growth: 60.9%
[4]
  growth: 12.9%
[5]
  growth: 21.5%
[6]
  growth: -46.3% (active)
[7]
  growth: 40%
[18]
  growth: 11.9%
[19]
  growth: 11.2%
[20]
  growth: 5.58% (active)
[9]
  growth: 0.777% (active)
[10]
  growth: -25.2% (active)
[11]
  growth: -91.2% (active)
[12]
  growth: 12.6%
[13]
  growth: 40.7%
[14]
  growth: -76.5% (active)
[15]
  growth: 34.4%
[16]
  growth: 7.3% (active)
[17]
  growth: 2.76% (active)

## Clc1ccc2c(Nc3ccc4oc(NCCN5CCCC5)nc4c3)ccnc2c1
[1]
  growth: 88.7%
[2]
  growth: 101%
[3]
  growth: 90.1%
[4]
  growth: 109%
[5]
  growth: 96.4%
[6]
  growth: 98.5%
[7]
  growth: 92.9%
[18]
  growth: 84.4%
[19]
  growth: 71.1%
[20]
  growth: 20.8%
[9]
  growth: 105%
[10]
  growth: 37.3%
[11]
  growth: 81.8%
[12]
  growth: 72.5%
[13]
  growth: 106%
[14]
  growth: 47.6%
[15]
  growth: 108%
[16]
  growth: 50.7%
[17]
  growth: 49.3%

## C=Cc1nn2c(CCC(=O)c3nc4ccccc4[nH]3)nnc2s1
[1]
  growth: 99.4%
[2]
  growth: 97.5%
[3]
  growth: 94%
[4]
  growth: 97.9%
[5]
  growth: 105%
[6]
  growth: 102%
[7]
  growth: 105%
[8]
  growth: 97.5%
[9]
  growth: 108%
[10]
  growth: 101%
[11]
  growth: 106%
[12]
  growth: 101%
[13]
  growth: 99.7%
[14]
  growth: 113%
[15]
  growth: 110%
[16]
  growth: 92.9%
[17]
  growth: 101%

## COc1ccc(C(=O)C(C)Br)cc1OC (configuration not stated)
[1]
  growth: 90.7%
[2]
  growth: 96.1%
[3]
  growth: 99%
[4]
  growth: 106%
[5]
  growth: 103%
[6]
  growth: -10.4% (active)
[8]
  growth: 95.5%
[18]
  growth: 23.3%
[19]
  growth: 107%
[20]
  growth: 59.2%
[9]
  growth: 97.2%
[10]
  growth: 90%
[11]
  growth: 102%
[12]
  growth: 90.9%
[13]
  growth: 102%
[14]
  growth: 92.9%
[15]
  growth: 80.1%
[16]
  growth: 97.5%
[17]
  growth: 46.4%

## Cc1ccc(NC(=O)CSc2nnc3n(Cc4ccccc4)c(=O)c4c(C)c(C(N)=O)sc4n23)cc1
[1]
  growth: 78.4%
[2]
  growth: 28.9%
[3]
  growth: 46.2%
[4]
  growth: -7.47% (active)
[5]
  growth: -40.9% (active)
[6]
  growth: 31.5%
[7]
  growth: 77.7%
[8]
  growth: 16.9%
[19]
  growth: 39%
[9]
  growth: 11.4%
[10]
  growth: -6.14% (active)
[11]
  growth: 79.9%
[12]
  growth: 55.8%
[13]
  growth: 53%
[15]
  growth: 56.4%
[16]
  growth: 60.5%
[17]
  growth: 84.4%

## CCS(=O)(=O)OCCCl
[1]
  growth: 22.4%
[2]
  growth: 98.4%
[3]
  growth: 103%
[4]
  growth: 108%
[5]
  growth: 107%
[6]
  growth: 14.3%
[8]
  growth: 96.5%
[18]
  growth: 102%
[19]
  growth: 116%
[20]
  growth: 122%
[9]
  growth: 113%
[10]
  growth: 118%
[12]
  growth: 107%
[13]
  growth: 97.2%
[14]
  growth: 94.9%
[15]
  growth: 72.1%
[16]
  growth: 116%
[17]
  growth: 92.9%

## O=C(CSCC(=O)N/N=C/c1ccccc1O)N/N=C\c1ccccc1O
[1]
  growth: 40.8%
[2]
  growth: 39.4%
[3]
  growth: 15.7%
[4]
  growth: 25.3%
[5]
  growth: 14.2%
[7]
  growth: 38.1%
[8]
  growth: 5.14% (active)
[18]
  growth: 17.2%
[19]
  growth: 37.1%
[20]
  growth: 10.8%
[9]
  growth: 2.43% (active)
[10]
  growth: 42.7%
[11]
  growth: 44.8%
[12]
  growth: 28.9%
[13]
  growth: 35.5%
[14]
  growth: 25.6%
[15]
  growth: 25.6%
[16]
  growth: -4.57% (active)
[17]
  growth: 22.9%

## CCC(CCC(C)C1CCC2C3CC=C4CC(O)CCC4(C)C3CCC12C)C(C)C (configuration not stated) (tested in a mixture with another compound)
[1]
  growth: 112%
[2]
  growth: 101%
[3]
  growth: 145%
[4]
  growth: 114%
[5]
  growth: 96.6%
[6]
  growth: 116%
[8]
  growth: 96%
[18]
  growth: 107%
[19]
  growth: 115%
[20]
  growth: 82%
[9]
  growth: 138%
[10]
  growth: 115%
[12]
  growth: 79.9%
[13]
  growth: 76.9%
[14]
  growth: 80.3%
[16]
  growth: 92.2%
[17]
  growth: 95.6%

## COc1cc([C@@H]2c3cc4c(cc3C(O[C@@H]3O[C@@H]5CO[C@@H](c6cccs6)OC5[C@H](O)[C@H]3O)C3COC(=O)[C@@H]32)OCO4)cc(OC)c1O (some centres not stated)
[1]
  growth: -32.5% (active)
[2]
  growth: -53.9% (active)
[3]
  growth: 7.81% (active)
[4]
  growth: -39.8% (active)
[5]
  growth: -36.7% (active)
[7]
  growth: -48.3% (active)
[8]
  growth: -40.6% (active)
[18]
  growth: -23.8% (active)
[19]
  growth: -33.4% (active)
[20]
  growth: 4.5% (active)
[9]
  growth: -28.7% (active)
[10]
  growth: -18.8% (active)
[11]
  growth: -72.3% (active)
[12]
  growth: -17.1% (active)
[13]
  growth: -19.9% (active)
[14]
  growth: -35.5% (active)
[15]
  growth: -19.7% (active)
[16]
  growth: -43.2% (active)
[17]
  growth: 5.54% (active)
